Assay results published in ChEMBL document CHEMBL1201862, “PubChem BioAssay data set” (2004).
Out of some 400,000 compounds screened, about 2,100 (0.53%) were called active. Inconclusive results (about 14%) are left out. This is one part of a sample in which actives are shown more often than they occur. How the calls were made is not given here.

Target: Ataxin-2 (Homo sapiens) (UniProt Q99700)
Assay: qHTS for Inhibitors of ATXN expression.
Format: functional

Sequence of Ataxin-2 (Homo sapiens) (Q99700 whole entry): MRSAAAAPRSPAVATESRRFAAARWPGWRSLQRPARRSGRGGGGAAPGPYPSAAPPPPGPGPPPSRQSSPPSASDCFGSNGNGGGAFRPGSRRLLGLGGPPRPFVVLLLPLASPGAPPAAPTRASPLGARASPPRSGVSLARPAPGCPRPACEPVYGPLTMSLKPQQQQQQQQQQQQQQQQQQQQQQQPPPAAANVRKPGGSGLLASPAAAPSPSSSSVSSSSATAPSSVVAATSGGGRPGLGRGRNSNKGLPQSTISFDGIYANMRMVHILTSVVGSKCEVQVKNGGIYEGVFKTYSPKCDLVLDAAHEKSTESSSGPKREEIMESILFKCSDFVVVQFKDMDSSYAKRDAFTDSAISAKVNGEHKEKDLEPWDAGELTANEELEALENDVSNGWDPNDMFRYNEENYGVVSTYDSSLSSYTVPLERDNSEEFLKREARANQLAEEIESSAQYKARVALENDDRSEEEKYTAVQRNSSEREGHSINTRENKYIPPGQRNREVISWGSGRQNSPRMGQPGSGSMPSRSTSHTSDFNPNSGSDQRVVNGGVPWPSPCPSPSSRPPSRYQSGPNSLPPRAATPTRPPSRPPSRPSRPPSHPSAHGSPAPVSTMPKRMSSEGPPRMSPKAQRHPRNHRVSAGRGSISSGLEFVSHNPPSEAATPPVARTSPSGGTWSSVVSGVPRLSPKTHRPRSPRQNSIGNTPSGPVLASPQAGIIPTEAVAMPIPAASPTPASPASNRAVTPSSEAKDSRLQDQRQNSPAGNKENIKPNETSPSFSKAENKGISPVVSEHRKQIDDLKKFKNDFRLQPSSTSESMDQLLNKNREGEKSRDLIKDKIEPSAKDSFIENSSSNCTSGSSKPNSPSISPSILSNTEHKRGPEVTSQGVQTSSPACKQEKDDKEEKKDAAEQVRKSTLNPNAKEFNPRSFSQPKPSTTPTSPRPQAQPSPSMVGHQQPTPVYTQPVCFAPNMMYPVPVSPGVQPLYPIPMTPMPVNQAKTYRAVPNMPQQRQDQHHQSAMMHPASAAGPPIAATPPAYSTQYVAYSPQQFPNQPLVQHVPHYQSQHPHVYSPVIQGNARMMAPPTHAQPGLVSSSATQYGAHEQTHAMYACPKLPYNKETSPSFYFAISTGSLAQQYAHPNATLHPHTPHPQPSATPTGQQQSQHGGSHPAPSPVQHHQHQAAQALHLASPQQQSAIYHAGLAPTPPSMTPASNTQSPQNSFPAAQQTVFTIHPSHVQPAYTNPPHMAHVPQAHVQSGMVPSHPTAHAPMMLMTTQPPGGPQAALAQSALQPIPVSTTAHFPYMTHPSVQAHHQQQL

Structure (SMILES)	Potency
CCCC(O)(CCC)C(=O)NN(C(=O)CCl)c1cccc(C)c1	21.2 µM (active)
Cc1cc(/N=C/C=C2\N(C)c3ccccc3C2(C)C)n(CCC#N)n1	31.6 µM (active)
CCN(CC)CCOC(=O)c1ccc(NC(=O)CCCN2C(=O)/C(=C\c3cccs3)SC2=S)cc1	31.6 µM (active)
OC(CNc1ccnc2cc(Cl)ccc12)CNC1CCCCC1 (configuration not stated)	39.8 µM (active)
C=CCn1c(SCCN2C(=O)c3ccccc3C2=O)nc2scc(-c3ccc(F)cc3)c2c1=O	inactive
COc1cccc2c1C(=O)C=C(C)C2=O	inactive
Cc1ccc(SSc2cc(C)ccc2N)c(N)c1	17.8 µM (active)
CCc1cc(=O)oc2c(C)c(O)c(CN(C)C)cc12	inactive
COC(=O)c1cc(=O)nc(NN=C2c3ccccc3-c3ccccc32)s1	14.1 µM (active)
CCN(CC)c1ccc(/C=N/NC(=O)c2cccc(S(=O)(=O)N3CCOCC3)c2)c(O)c1	inactive
CC(=O)c1ccc(S(=O)(=O)NCCC(=O)N2CCN(c3ccccn3)CC2)cc1	inactive
C/C(CC1CC2=C(CC1(C)C)C(C)(C)CCC2)=N\NC(N)=S (configuration not stated)	35.5 µM (active)
Cc1cccc(N2CCN(C(=O)Cn3ncc4c3-c3cc(C)ccc3OC4)CC2C)c1 (configuration not stated)	39.8 µM (active)
CC/N=c1\scc(C)n1/N=C/c1cc(Br)c(O)c(OC)c1	inactive
Cc1ccccc1C(=O)NCCCNC(=O)c1ccco1	inactive
O=C(Cn1[nH]c(=O)c2ccccc2c1=O)OCC(=O)c1ccc(F)c(F)c1	inactive
Cc1cc(C)c(OCCN2CCOCC2)c(Cl)c1	inactive
O=C1N=C(Nc2nc3ccccc3[nH]2)c2ccccc21	inactive
CCc1nnc(NC(=O)c2sc3nc(C)cc(COC)c3c2N)s1	inactive
O=C(Nc1ccccc1)Nc1ccccc1C(=O)NCCCN1CCOCC1	inactive
COc1ccccc1CCNC(=O)C(=O)NCC1OCCN1S(=O)(=O)c1ccc([N+](=O)[O-])cc1 (configuration not stated)	inactive
CSc1nc(-c2ccc(N(C)C)cc2)c(C#N)c(=O)n1C	inactive
CCOCCCN=C(S)N1CCCN(c2nc3cc(C)cc(C)c3cc2C#N)CC1	inactive
Oc1ccc(/C=C/c2ccc3ccccc3n2)cc1	inactive
COc1ccc(C(=O)OCc2ccc(C)cc2)cc1S(=O)(=O)N1CCOCC1	inactive

Structure (SMILES)	Potency
CC(C)c1ccc(NC(=O)Nc2nc(C(C)N)cs2)cc1 (configuration not stated)	35.5 µM (active)
S=C(NN=C(c1ccccc1)c1ccccn1)N(Cc1ccccn1)Cc1ccccn1	15.8 µM (active)
CCC[C@H](CN[C@@H](CNC)[C@H](C)CC)NCCc1cc(C(F)(F)F)cc(C(F)(F)F)c1	25.1 µM (active)
CC1=NN2C(=N)/C(=C\c3cc(C)n(-c4ccc(C)cc4)c3C)C(=O)N=C2S1	inactive
CCCCN(CC)CCNC(=O)c1cc2c(-c3ccc(Cl)cc3)nn(C)c2s1	39.8 µM (active)
COc1ccc(CCNC(=O)CSc2nnnn2C)cc1OC	inactive
CCc1ccc(C(c2ccccc2)c2c(C)[nH]c3ccccc23)s1 (configuration not stated)	39.8 µM (active)
COc1cc(NC(=O)c2cc(Cl)ccc2Cl)ccc1NC(=O)c1cc2ccccc2o1	22.4 µM (active)
CN1CCN(C(=O)/C=C/c2ccc([N+](=O)[O-])o2)CC1	8.91 µM (active)
COc1ccc2oc3cc(NCCN(C)C)ccc3c(=O)c2c1	inactive
Clc1cccc(Cc2c(-c3ccco3)nc3ccc(Br)cn23)c1	31.6 µM (active)
COc1cccc(/C=N/n2c(SC)nnc2-c2ccccc2)c1O	inactive
Cc1ccc(CCNC(=O)C[S+]([O-])Cc2nc(-c3cccs3)oc2C)cc1 (configuration not stated)	inactive
CCC(=O)Nc1cc2nc(O)cc(C)c2cc1C	inactive
C[C@@H]1CN([C@H](C)CO)S(=O)(=O)c2ccc(C#C[C@@H](C)O)cc2O[C@@H]1CN(C)Cc1ccc(-c2ccccc2)cc1	20 µM (active)
CC(C)n1c(=N)c(C(=O)NCCc2ccccc2)cc2c(=O)n3ccccc3nc21	inactive
CC(=O)N(Cc1ccccn1)Cc1ccco1	inactive
CC(C)(CNC(=O)c1ccc(S(=O)(=O)Nc2cccc(C(F)(F)F)c2)cc1)N1CCOCC1	inactive
CCOc1ccc2nc(N3CCCN(C(=O)Nc4ccccc4C)CC3)c(C#N)cc2c1	inactive
CN1C2CCC1/C(=C/c1cccn1C)C(=O)/C2=C\c1cccn1C	inactive
CC1CCN(C(=O)c2ccc3c(c2)C(=O)c2ccccc2-3)CC1	inactive
Sc1nnc(-c2cc3c(s2)-c2ccccc2CC3)o1	inactive
COc1ccc2nc(NN=C3C(=O)CC(C)(C)CC3=O)sc2c1	33.6 µM (active)
Cn1c(/C(C#N)=C(\O)c2ccc(Br)s2)nc2ccccc21	inactive
Cc1cc(C(=O)CCl)c(C)n1CC1COc2ccccc2O1 (configuration not stated)	26.7 µM (active)

Structure (SMILES)	Potency
Cc1cc(NC(=O)/C(C#N)=C/c2ccc(-c3ccc(SC(F)F)cc3)o2)n(-c2ccccc2)n1	inactive
Cc1ccc(N(C)C(CNS(=O)(=O)c2ccccc2)c2ccccc2)cc1 (configuration not stated)	25.1 µM (active)
C=CCc1c(O)c(CC)cc2c(C)cc(=O)oc12	inactive
Cc1cccc2c3nc4ccccc4nc3n(C)c12	inactive
O=C(Cn1c(=O)oc2ccc(Cl)cc21)NC1CCCCC1	inactive
CC(=O)Nc1ccc2nc3c(=O)n(C)c(=O)n(C)c3nc2c1	inactive
O=[N+]([O-])c1ccc(NN=C(Oc2ccccc2)c2ccc([N+](=O)[O-])cc2)cc1	inactive
COCCNc1nc(NCc2ccc(C(C)C)cc2)c2sccc2n1	35.5 µM (active)
CC(=O)Nc1cc(-c2cccc(NS(C)(=O)=O)c2)cn2c(-c3cccc(C(F)(F)F)c3)cnc12	35.5 µM (active)
FC(F)Sc1ccc(NC(=S)N2CCN(c3ccccn3)CC2)cc1	inactive
Cc1c(OC(C)C(=O)NCCN2CCOCC2)ccc2c3c(c(=O)oc12)CCC3 (configuration not stated)	inactive
Cc1ccc(NC(=O)Cc2ccc(Cl)cc2)nc1	inactive
O=C(O)c1ccc(Nc2nc(-c3ccccc3)c3ccccc3n2)cc1	inactive
CCc1ccc2nc3nc(C)cc(C)c3c(N)c2c1	inactive
CC1(C)Nc2ccccc2C(=O)N1c1ccc(Br)cc1	inactive
Nc1nnnn1/N=C/c1cc(Cl)cc(Cl)c1O	inactive
CC(C)(C)OC(=O)NCCCCCNC(=O)c1[nH]cnc1C(=O)Nc1cc(Br)ccc1F	39.8 µM (active)
Cc1ccc2oc(Nc3nc(C)c(C)c(C)n3)nc2c1	inactive
CCOC(=O)CSC1=NC(=O)/C(=C\c2ccc(OC(C)=O)cc2)S1	28.2 µM (active)
COCCCNCCCCSc1ccc(Cl)cc1	inactive
CCOC(=O)C1=C(Cc2ccc(Cl)cc2)C(=O)c2ccccc2C1=O	31.6 µM (active)
Cc1c(CC(=O)NCC(=O)O)c(=O)oc2cc3oc4c(c3cc12)CCCC4	inactive
Cc1cccc2cc3c(N)c(C(=O)N4CCc5ccccc54)sc3nc12	inactive
C/C(=C\c1ccccc1)C(=O)c1c(C)cc(C)nc1O	inactive
CC(C)N1CCN(Cc2ccc(C#CCCO)cc2)CC1CCO (configuration not stated)	inactive

Structure (SMILES)	Potency
Cc1cc(C(=O)NNC(=O)c2ccc(C(F)(F)F)cc2)no1	inactive
COc1ccc(Nc2cnn(-c3nc4ccccc4s3)c(=O)c2Cl)cc1	25.1 µM (active)
Nc1cc(C(F)(F)F)cc([N+](=O)[O-])c1N	inactive
Cc1c(C=O)c(C=O)c(C)n1Cc1ccccc1	35.5 µM (active)
CC(C)OCCCn1/c(=N/C(=O)c2cccs2)c(C#N)cc2c(=O)n3ccccc3nc21	inactive
CCOC(=O)CNC(=O)C12CC3CC(C1)CC(c1ccc(C)cc1)(C3)C2	inactive
Cc1cc(/C=C2\C(=N)N3N=C(c4ccco4)SC3=NC2=O)c(C)n1Cc1ccccc1	inactive
Cc1ccccc1N1CCN(Cc2nc(Cc3ccccc3)no2)CC1	inactive
CCc1ccccc1N(CC(=O)NC(C)(C)CC)C(=O)CCC(=O)Nc1nccs1	inactive
CC(=O)Nc1ccc(NC(=O)CC2CCCC2)cc1	inactive
COc1cc(-c2oc3ccc(C)cc3c(=O)c2O)cc(OC)c1OC	inactive
Nc1ccc(Br)c2cccnc12	inactive
COc1ccc(/C=N/NC(=O)c2sccc2C)c2ccccc12	inactive
CCOC(=O)c1cc(-c2ccccc2)nc2nc(N3CCCCC3)sc12	inactive
CCOc1ccc(-c2cnc3cccnn23)cc1	inactive
O=C(c1ccccc1)N1N=C(c2ccccc2)CC1(O)C(F)(F)F (configuration not stated)	inactive
COc1ccc(-c2n[nH]c(S)n2)cc1OC	inactive
Cc1nc2ccc(Cl)cn2c1[N+](=O)[O-]	inactive
Fc1ccc(Br)cc1C1C=C(c2cccnc2)Nc2ncnn21 (configuration not stated)	inactive
O=C(Nc1ccccc1)Nc1cccc2nsnc12	inactive
COC(=O)c1ccc(NC(=O)c2c(NCc3ccc(C)o3)sc3c2CCCC3)cc1	35.5 µM (active)
COC(=O)c1ccccc1SCC(=O)Nc1ccc(N2CCOCC2)cc1	inactive
